Compound activity as filed in PubChem.
In the library only some 1.5% were active in any assay of this set; here they are far more common.
IDE cell activ: activators of human insulin-degrading enzyme in cells | P14735 | HEK cells, FAbeta-B cleavage, fluorescence polarization; 0% vehicle, 100% cell-free pure enzyme wells | activation, % at 5.96 µM | actives 0.073% (n = 340,000) | AID 493087;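 active means activation above the mean of all tested compounds plus 3 SD, set per screening campaign, cut at about 17% in these data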
MEX-5 binding: C. elegans MEX-5 TCR-2 RNA binding activity; AID 1832; Q9XUB2; actives 0.38% (n = 300,000); MEX-5/FITC-TCR2 RNA binding, fluorescence polarization; hits give low values; activity score (negative = inhibition of binding), % at 10 µM;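 active means inhibition past about -25% in most replicates, and total fluorescence under double the plate's negative control median, limit read from the data; inconclusive means replicates evenly split on the limit, or fluorescence at least double controls; inactive means too little inhibition in most replicates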
IDE inh: inhibits human insulin-degrading enzyme in HEK cells; FAbetaB cleavage, fluorescence polarization; inhibition, % at 5.59 µM; actives 0.41% (n = 320,000); AID 434962;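 active means percent inhibition above the average of all tested compounds plus 3 SD, set per screening campaign, cut at about 16% in these data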;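 further: IDE supplied by intact live HEK cells; FP after avidin binding of uncleaved biotin substrate so inhibition keeps polarization high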
GLD-1 TGE inh: GLD-1-TGE RNA interaction inhibition (C. elegans); inhibition, % at 5.96 µM; purified GLD-1 + fluorescein TGE RNA, fluorescence polarization; Q17339; actives 0.44% (n = 320,000);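 active means percent inhibition above a per-plate cutoff, the plate mean of test compounds plus 3 SD, cut at about 30% in these data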
MCL1-BIM inh: disrupts human MCL1 binding to BIM-BH3 peptide | Q07820 | GST-MCL1 / FITC-Bim-BH3 fluorescence polarization | inhibition, % at 10.9 µM | actives 0.68% (n = 320,000) | AID 2057;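 active means inhibition above the mean inhibition of all tested compounds plus 3 SD, set per campaign, cut at about 40% in these data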;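 further: higher means more loss of mP so more displacement of Bim peptide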
Bcl-xL primary: blocks human Bcl-xL binding to Bim BH3 peptide. Q07817. actives 0.7% (n = 320,000). GST-Bcl-xL / FITC-Bim BH3 peptide fluorescence polarization. AID 2129. inhibition, % at 10.9 µM;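 active means inhibition above the mean of all tested compounds plus 3 SD, cutoff set per campaign, cut at about 30% in these data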;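 further: inhibitors lower millipolarization by displacing the labeled peptide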
BCLXL inh confirm: counter-screen for MCL1 inhibitors: confirmation of human Bcl-xL inhibitors; actives 54% (n = 1,700); GST-Bcl-xL / FITC-Bim BH3 peptide FP binding; inhibition, % at 10.9 µM; shares compounds with MCL1-BIM inh;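 active means inhibition above a cutoff equal to the mean inhibition of all tested compounds plus 3 SD, cut at about 30% in these data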
MCL1 BIM confirm: MCL1-BIM-BH3 interaction inhibition, confirmation; actives 61% (n = 1,700); inhibition, % at 10.9 µM; shares compounds with MCL1-BIM inh; AID 2168; GST-MCL1 / FITC-Bim-BH3 fluorescence polarization;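 active means inhibition above the average of all tested compounds plus 3 SD, cut at about 40% in these data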
Hits are given with their value; – = inactive; ? = inconclusive; · = not tested or not shown; + = active, no number.

SMILES	IDE cell activ	MEX-5 binding	IDE inh	GLD-1 TGE inh	MCL1-BIM inh	Bcl-xL primary	BCLXL inh confirm	MCL1 BIM confirm
O=C1C(Cl)=C(NCc2ccco2)C(=O)c2ccccc21	–	·	·	·	·	·	·	·
Cc1ccc(C(=O)OCC(=O)NC(=O)c2ccc(C(C)(C)C)cc2)c(O)c1	–	–	–	–	69.8	62.0	–	–
CCc1nnc(NC(=O)c2cc(-c3ccccn3)nc3ccccc23)s1	–	–	–	–	–	–	·	·
CCOC(=O)C1Nc2ccc(Br)cc2C2C=CCC12 (stereo not given)	–	–	–	–	44.3	–	–	–
COc1cc(C2NC(=O)C(C#N)=C(Nc3cccc(C)c3)S2)ccc1O (stereo not given)	–	–	–	–	–	–	·	·
O=C(CCO)c1ccc(O)cc1	–	–	–	–	75.5	–	36.7	79.6
O=C1/C(=C\c2ccco2)SC(=S)N1c1ccc(O)cc1	–	–	–	–	–	–	·	·
CCCc1cc(=O)[nH]c(SCC)n1	–	–	–	–	–	–	·	·
CSc1nsc(/C=C/Nc2ccc(O)cc2C)c1C#N	–	–	–	71	49	60	43	–
O=C(NCC1CCCO1)c1cc(-c2ccco2)nc2ccccc12 (stereo not given)	–	–	–	39.2	66.6	54.7	–	–
CC(C)C(=O)Nc1sc2c(c1C(N)=O)CCN(Cc1ccccc1)C2	–	–	–	–	–	–	·	·
CCOc1ccc2nc3cc(NCc4ccc(OC)cc4)ccc3c(N)c2c1	–	-33.0	–	–	+	184.2	139.4	166.1
CN1Cc2sc(N)c(C#N)c2CC1(C)C	–	–	–	–	59.4	60.6	–	–
Cc1ccc(C(=O)NCC(=O)NCC(=O)OCC(=O)c2ccc(Br)cc2)cc1	–	–	–	–	54	–	–	–
O=c1[nH]c(Nc2ccccc2)cc2cc(Br)ccc12	–	–	–	–	–	–	·	·
COc1ccc(NC(=O)c2cc(-c3ccco3)nc3ccccc23)cc1S(=O)(=O)N1CCOCC1	–	–	–	–	42.5	–	38.2	–
CC1=Nc2ccccc2/C1=C\c1nc(-c2ccc(F)cc2)oc1O	–	-36	–	172	+	+	92	141
COc1ccc(C2C=C(c3ccccc3)Nc3nc(NC(C)=O)nn32)cc1 (stereo not given)	·	–	–	40.0	60.0	58.0	59.5	79.7
C/C(=N/NC(=O)CN1CCN(Cc2ccccc2Cl)CC1)c1cccs1	·	–	–	–	–	–	·	·
Cc1ccc2nc3c(cc(C(=O)NCc4ccco4)c(=N)n3Cc3ccco3)c(=O)n2c1	–	–	–	–	57.7	–	–	–
CCOC(=O)C1=C(C)Nc2ccccc2N=C1NC(=O)c1oc2ccccc2c1COC	–	·	–	–	–	–	·	·
CCOC(=O)COn1c(=O)c(-c2ccc(OC)c(OC)c2)[n+]([O-])c2ccccc21	·	–	–	–	71.8	–	–	–
O/C(=C\c1ccc2ccccc2n1)c1ccc(O)cc1O	–	–	–	–	–	–	·	·
CCOCCCNC(=O)/C(C#N)=C/c1ccc(-c2ccc(S(=O)(=O)N3CCOCC3)cc2)o1	–	–	–	–	–	–	·	·
COc1cccc(F)c1C(=O)NC(=O)Nc1ccc2nc(C)oc2c1	–	-31	–	91	119	119	54	–
NNC(=O)c1oc2nc(-c3ccco3)cc(-c3ccco3)c2c1N	·	–	–	–	–	–	·	·
CC(=O)c1cn(-c2ccc(Cl)cc2)c(=O)n(Cc2ccc(Br)cc2)c1=O	–	–	–	–	–	–	·	·
